MBNL1 CUG block: MBNL1-poly(CUG) RNA binding inhibition | AID 2675 | 280,000 tested, 0.036% active | TR-FRET MBNL1-His/biotin-(CUG)12 binding, 665/545 ratio | Potency, µM (highest dose often 57.5 µM), inactives show top-dose activity change, negative = inhibition, most hits filed as inhibitors; active = well fitted inhibition curve with a large enough effect in the signal ratio, with a control signal flat, not every such curve was filed as active; inconclusive = small, poorly fitted or top-dose-only effect, or effect the other way, or a change in a side signal; inactive = no such curve, though single readings can be large or run the other way; the % refers to the signal ratio; also: potency is read from the fitted curve at half-maximal effect; % is scaled to controls: 0 for no effect and ±100 for the full control effect
Target sequence (Q9NR56 whole entry, looked up): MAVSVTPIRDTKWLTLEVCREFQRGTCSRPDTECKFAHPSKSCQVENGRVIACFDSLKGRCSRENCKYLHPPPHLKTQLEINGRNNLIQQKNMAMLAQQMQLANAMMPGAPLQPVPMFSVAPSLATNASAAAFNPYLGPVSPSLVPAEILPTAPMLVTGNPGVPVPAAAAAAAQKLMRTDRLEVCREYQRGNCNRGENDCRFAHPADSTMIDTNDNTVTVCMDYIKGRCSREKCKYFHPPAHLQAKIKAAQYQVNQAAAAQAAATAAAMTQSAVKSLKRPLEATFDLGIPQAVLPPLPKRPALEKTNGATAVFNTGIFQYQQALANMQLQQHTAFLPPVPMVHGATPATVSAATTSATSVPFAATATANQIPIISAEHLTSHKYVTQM
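Compounds (final 92 nM to 58 uM) are added to His-tagged MBNL1 and biotin-(CUG)12, then terbium anti-His antibody and streptavidin-XL665 (5 nM final). After 60 min at room temperature, the 665/545 nm ratio is read.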
NPSR antag: blocks cAMP signaling of the human neuropeptide S receptor. Q6W5P4. CHO-NPSR cells, cAMP TR-FRET, antagonist mode. Potency, µM (titrated, usually from 38.3 µM), for the others: at the highest dose activity change, negative = inhibition, most hits filed as inhibitors. 220,000 tested, 1% active; also: potency is read from the fitted curve at half-maximal effect; % is scaled to controls: 0 for no effect and ±100 for the full control effect; nearly all actives have a fitted effect of over 50% in size
Target sequence (Q6W5P4 whole entry, looked up): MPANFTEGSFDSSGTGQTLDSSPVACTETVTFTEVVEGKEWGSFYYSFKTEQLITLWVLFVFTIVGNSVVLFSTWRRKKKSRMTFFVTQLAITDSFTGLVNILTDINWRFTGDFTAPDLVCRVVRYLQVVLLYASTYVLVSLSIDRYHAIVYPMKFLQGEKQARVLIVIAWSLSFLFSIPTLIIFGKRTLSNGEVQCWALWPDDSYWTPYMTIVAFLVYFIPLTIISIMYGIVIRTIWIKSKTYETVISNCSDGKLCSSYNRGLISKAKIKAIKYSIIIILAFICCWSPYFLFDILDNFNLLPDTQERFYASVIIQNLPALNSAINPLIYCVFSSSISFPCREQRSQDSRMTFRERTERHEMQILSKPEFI
CBFb RUNX1 block: blocks binding between human CBF-beta and RUNX1; Q01196+Q13951; AlphaScreen CBFb-His/RUNX1-biotin binding, biochemical; Potency, µM (series often up to 59.8 µM), for inactives: top-dose activity, negative = inhibition, hits mostly inhibitors; 230,000 tested, under 10 active; also: % of control where 0% means no effect
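Room-temperature protein-protein interaction test with 30 nM each of His-tagged CBF-beta and biotinylated RUNX1, 15 min with compound, then 90 min with nickel plus streptavidin beads. Signal read in AlphaScreen mode.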
HTT ATP protect: Huntington cell model cytoprotection by ATP luminescence; Potency, µM (titrated, usually from 56.4 µM), for the others: cytoprotection (ATP increase), usual class: activators; PC12 HTT-Q103 induced, cytoprotection, ATP luminescence, 40 h; AID 1471; 230,000 tested, 0.14% active; also: potency is read from the fitted curve at half-maximal effect; % of control where 0% means no effect; nearly all actives have a fitted effect of over 45% in size
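Huntington model: PC12 line, ecdysone-inducible HTTQ103 exon1–GFP, tebufenozide 100 nM. Test articles in a dose series. Endpoint luminescence from cellular ATP.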
LMNA splice mod: changes lamin A minigene splicing in HeLa cells | 200,000 tested, 0.01% active | Potency, µM (top dose mostly 46.1 µM), for the others: at the top dose ratio change, negative = inhibition, usual class: inhibitors | HeLa LMNA splicing GFP/RFP minigene ratio, 48 h | AID 1487; active = well fitted inhibition curve with a large enough effect in the signal ratio, with a control signal flat, not every such curve was filed as active; inconclusive = small, poorly fitted or top-dose-only effect, or effect the other way, or a change in a side signal; the % refers to the signal ratio; also: potency is read from the fitted curve at half-maximal effect; % is scaled to controls: 0 for no effect and ±100 for the full control effect
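Read-out is the ratio of GFP to DsRed2 object intensity, acquired by 488 nm laser-scanning cytometry on HeLa lamin A-EGFP minigene reporter cells. Compound incubation 48 hrs at 37 °C in Opti-MEM with 2% FBS; DMSO 0.5% final.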
HttQ103 aggreg: mutant huntingtin aggregation inhibition; PC12 HttQ103-GFP aggregates, Acumen cytometry, 40 h; Potency, µM (series often up to 46.1 µM), for inactives: at the highest dose activity change, negative = inhibition, usual class: inhibitors; 220,000 tested, 1.1% active; AID 1688; also: potency is read from the fitted curve at half-maximal effect; % is scaled to controls: 0 for no effect and ±100 for the full control effect; nearly all actives have a fitted effect of over 60% in size
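Aggregates are detected as GFP objects 1–25 µm with signal 6 STDEV over background in lysates of induced PC12 cells. These carry Huntingtin exon 1 with 103 glutamines fused to GFP under an ecdysone promoter; compounds titrated.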
The depositor's hits bear a star; ? = inconclusive; / = no result shown; ! = not confirmed by another sample; [ ] = dose if it differs, or a comment. Shown are actives, neighbours in structure and some others; about 1.1% of the full set was active somewhere. Unless noted, calls follow the shape of the dose curve; as a rule, active = well fitted curve in the direction sought with a large enough effect; inconclusive = small, poorly fitted or top-dose-only effect, or another doubt; inactive = no such curve, though single readings can be large; an effect the other way counts as inactive or inconclusive.

SMILES	MBNL1 CUG block	NPSR antag	CBFb RUNX1 block	HTT ATP protect	LMNA splice mod	HttQ103 aggreg
COc1ccc(OC)c(CC(=O)Nc2ccc3c(c2)CCC3)c1	2%	/	/	/	/	/
c1ccc([C@H](c2cccc3c2ccc2ccccc23)[C@H](c2ccccc2)c2cccc3c2ccc2ccccc23)cc1	/	/	/	-5%[10 µM]	/	/
COC(=O)N/N=C(\C)c1ccc2ccccc2c1OC(F)F	?	6%	-8%	0.79µM*	?	?
COc1ccc(-c2cc(-c3ccc(O)cc3)nc(N)c2C#N)cc1	21%	/	/	/	/	/
O=C(CSc1nc(C2CC2)nc2ccccc12)N1CCCCC1	11%	/	/	/	/	/
CC(C)OC(=O)NCCOC(=O)Nc1cccc(Cl)c1	-4%	9%[46.1 µM]	8%	22%[10 µM]	14%	11µM*
Cc1ccc(N/C=C(/C#N)c2ccsc2)cc1	5%	-21%[46.1 µM]	0%	-5%	?	2%
Nc1ncn([C@@H]2O[C@H](CO)[C@@H](O)[C@H]2O)c(=O)n1	/	-5%[46.1 µM]	-9%	-111%	?	13µM*
Cc1ccc(NC(=O)Nc2nnc(-c3ccncc3)s2)cc1C	10%	6%	-5%	-25%[10 µM]	-11%[46 µM]	-14%[9.22 µM]
O=c1[nH]c(=O)n([C@H]2C[C@H](O)[C@@H](CO)O2)cc1Br	/	-3%[46.1 µM]	8%[21.7 µM]	3.5µM*!	?	38%
CC(C)(C)c1ccc(C2CC2C(=O)N/N=C\c2ccc[nH]2)cc1 (configuration not stated)	4%	53%	?	-68%[10 µM]	?	2.5µM*
Cc1ccccc1N1C(=O)CC(Sc2nnc(-c3ccccc3)o2)C1=O (configuration not stated)	56%	?	9%	-96%	14%	22µM*
Cc1cc(C)nc(Sc2ncnc(N)c2[N+](=O)[O-])n1	?	-19%	6%	4%[10 µM]	?	10µM*
COc1ccc(C2=Nn3c(nnc3-c3ccccc3C)SC2)cc1	/	/	-5%	/	/	/
COC(=O)C(C(C)=O)C1c2ccccc2C=C(C)N1C(=O)OC (configuration not stated)	/	/	11%[13.1 µM]	?	?	/
COc1ccc(C2C3C=CCC(c4cccc(-c5ccc(N(C)C)cc5)c4)C3C(=O)N2Cc2ccccc2)cc1Cl (configuration not stated)	/	/	-16%	/	/	/
CCN(CC)c1ccc(/C=N/N2CCN(Cc3ccc(C)cc3)CC2)c(O)c1	8%	-2%[46.1 µM]	-3%	-14%	3%	0.63µM*
Brc1ccc2ncnc(Nc3ccc(N4CCOCC4)cc3)c2c1	4%	-6%[46.1 µM]	-26%	5%	?	8.9µM*
c1cc(-c2nnc3sc(C4CCCCC4)nn23)ccn1	1%	16%[7.67 µM]	1%	5%	3%	13µM*
O=C(Nc1ccc(Br)cc1F)c1ccc2nc(CCc3ccccc3)oc2c1	/	/	/	/	-6%[46 µM]	/
Cc1ccc(C)c(NC(=O)CN(C)C(=O)CCN2C(=O)c3ccccc3C2=O)c1	17%	-6%[46.1 µM]	9%	-80%	?	14µM*
COc1ccc(NC(=S)N(CCCN2CCOCC2)Cc2cn(C)c3ccccc23)cc1OC	0%	10%	-2%	-25%[10 µM]	?	-27%
CCOc1ccc(-c2csc(/C(C#N)=C\c3ccc(O)c([N+](=O)[O-])c3)n2)cc1	?	-34%	15%	18%[10 µM]	?	7.9µM*
CN(c1ccc(OCC(=O)OCC(=O)Nc2ccccc2)cc1)S(=O)(=O)c1cccs1	-10%	23%	-7%	-80%[1.9 µM]	-10%	1.3µM*
N[C@H](CCCC(=O)O)C(=O)O	/	/	/	-16%[1.9 µM]	/	/
SMILES	MBNL1 CUG block	NPSR antag	CBFb RUNX1 block	HTT ATP protect	LMNA splice mod	HttQ103 aggreg
CCOc1cc(Cn2c(-c3ccc(O)c(OCC)c3)nc3ccccc32)ccc1O	/	/	/	/	-24%[46 µM]	/
CCCCn1c(/C=N/Nc2nc3ccccc3[nH]2)nc2ccccc21	6%	13µM*	/	7%[10 µM]	?	?
CCN1CCc2c(sc(NC(=O)Cc3ccccc3)c2C(N)=O)C1	11%	/	/	/	/	/
COc1ccc(-c2cn3c(n2)sc2cc(C(=O)Nc4cc(Cl)ccc4C)ccc23)cc1	/	/	/	/	7%[46 µM]	/
Cc1oc(C)c2c(=O)ccc3c(c12)OC(N)=C(C#N)C3c1ccccc1 (configuration not stated)	35%	-23%[46.1 µM]	-4%	10%[10 µM]	-8%	31%
CCCn1c(NC(=O)c2cccc(S(=O)(=O)N3CCCC3)c2)nc2ccccc21	10%	?	-9%	-1%[0.074 µM]	?	11µM*
CCc1cc2c(=O)c(-c3cnn(-c4ccccc4)c3)c(C)oc2cc1OCC(=O)Nc1ccc(F)c(F)c1	/	7.9µM*	3%	/	4%	?
N#C/C(=C/Nc1ccccc1)c1ccsc1	1%	-20%[46.1 µM]	-17%	-8%	18%	13µM*
COc1ccc(-c2nc(-c3ccccc3)c(-c3cc([N+](=O)[O-])ccc3C)[nH]2)cc1OC	0%	7.9µM*	?	-36%	19%	-22%
CC(C)NC(=O)c1cc(C(=O)c2cc(Cl)ccc2O)coc1=N	-6%	-23%[46.1 µM]	5%	-9%	-1%	7.9µM*
CN(C)c1ccc(N=Cc2ccco2)cc1	?	7.9µM*	2%	-19%	?	1%[9.22 µM]
Cc1ccc(S(=O)(=O)Nc2cccnc2)cc1	-9%	-2%[46.1 µM]	0%	-2%	9%	8%
CCc1cc2c(=O)c(-c3cnn(-c4ccccc4)c3)c(C)oc2cc1OCC(=O)Nc1cccc(C)c1	/	?	4%	?	-10%	-5%
c1cc2[nH]snc2c2nc(C3CC3)nc12	?	14%[46.1 µM]	15%	10%	?	11µM*
O=C(c1cccs1)N(Cc1cccnc1)c1nc2ccc(F)cc2s1	/	/	/	/	-5%[46 µM]	/
Cc1ccc2[nH]c3c(NCc4ccco4)ncnc3c2c1	-4%	-24%[46.1 µM]	-8%	-89%[0.074 µM]	?	11µM*
C#C[C@]1(OC(C)=O)CC[C@H]2[C@@H]3CCC4=CC(=O)CC[C@@H]4[C@H]3CC[C@@]21C	/	/	-8%	-116%	/	/

Screening results deposited in PubChem BioAssay by National Center for Advancing Translational Sciences (NCATS).
